In ChEMBL document CHEMBL5308504, “Tm Shift (DSF) assay results for EUbOPEN Chemogenomics Library” (2023) one finds ΔTm data, which are given here for 32 compounds.

Assay [1] addresses Bromodomain-containing protein 4 (Homo sapiens) (UniProt O60885). The settings on record: Compound concentration 20.0 uM, Protein concentration 2.0 uM, Result type QC Liability.
The target of assay [2] is T1, Transcription intermediary factor 1-alpha (Homo sapiens) (UniProt O15164).
T1 sequence (whole entry): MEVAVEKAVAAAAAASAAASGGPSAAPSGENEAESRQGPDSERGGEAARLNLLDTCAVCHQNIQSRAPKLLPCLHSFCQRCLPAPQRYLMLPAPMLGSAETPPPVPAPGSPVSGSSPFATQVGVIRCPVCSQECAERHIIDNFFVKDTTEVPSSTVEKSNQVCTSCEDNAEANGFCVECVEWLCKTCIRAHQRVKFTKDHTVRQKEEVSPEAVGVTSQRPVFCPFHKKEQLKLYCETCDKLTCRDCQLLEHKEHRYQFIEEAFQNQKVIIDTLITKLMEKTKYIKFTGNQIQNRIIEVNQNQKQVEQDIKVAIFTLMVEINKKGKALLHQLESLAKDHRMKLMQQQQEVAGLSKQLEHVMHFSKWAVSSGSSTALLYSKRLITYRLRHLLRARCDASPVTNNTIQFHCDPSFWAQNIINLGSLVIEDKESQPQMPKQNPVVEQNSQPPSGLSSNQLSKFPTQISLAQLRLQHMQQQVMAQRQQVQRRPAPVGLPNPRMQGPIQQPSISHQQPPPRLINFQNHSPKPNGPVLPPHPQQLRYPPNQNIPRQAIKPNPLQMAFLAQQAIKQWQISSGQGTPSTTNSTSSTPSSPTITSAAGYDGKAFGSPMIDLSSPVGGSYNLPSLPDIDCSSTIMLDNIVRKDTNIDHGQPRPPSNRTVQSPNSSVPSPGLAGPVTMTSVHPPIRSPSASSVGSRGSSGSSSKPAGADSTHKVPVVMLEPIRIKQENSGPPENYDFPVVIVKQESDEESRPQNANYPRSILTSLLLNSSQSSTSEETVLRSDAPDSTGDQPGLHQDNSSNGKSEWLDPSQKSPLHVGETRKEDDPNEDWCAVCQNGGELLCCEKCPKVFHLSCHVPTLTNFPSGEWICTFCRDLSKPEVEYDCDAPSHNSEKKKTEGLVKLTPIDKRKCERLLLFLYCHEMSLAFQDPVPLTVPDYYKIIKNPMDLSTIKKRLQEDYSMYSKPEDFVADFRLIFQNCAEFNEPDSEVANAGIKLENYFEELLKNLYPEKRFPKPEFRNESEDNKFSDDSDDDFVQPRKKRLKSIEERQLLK
The settings on record: Compound concentration 20.0 uM, Protein concentration 2.0 uM, Result type QC Liability.

Several values for one entry are separate records, joined by “and”; a condition that tells them apart may be missing. Equal values may be shown once.

In the case of `Cc1nsc(Nc2cnc(C(F)(F)F)cn2)c1C(=O)Nc1ccc(O[C@H]2CCCN(CC(F)(F)F)C2)nc1`, the values for the ΔTm in assay [1] and in assay [2] were 1.66 °C and -2.89 °C, respectively.
The like results for `COc1c(-c2cn(C3CCC(=O)NC3=O)nn2)csc1C(=O)N1CCCC1` (centres undefined) were, in that order, -0.9 °C and -2.25 °C.
On the same counts, the results for `CN[C@@H](C)C(=O)N[C@H](C(=O)N1CCC[C@H]1C(=O)N[C@@H]1CCCc2ccccc21)C1CCCCC1` are -2.83 °C and -1.41 °C.
On the same counts, the results for `Fc1ccc(-c2c3cccc(C(F)(F)F)c3nn2Cc2ccc(F)cc2Cl)cc1` are -3.53 °C and -1.16 °C.
Regarding `CCc1nc(-c2cccc(C)c2)c(-c2ccncc2)s1`, the figures for the ΔTm in assay [1] and in assay [2] were 0.55 °C and -3.01 °C, respectively.
In the case of `CS(=O)(=O)CCNCc1ccc(-c2ccc3ncnc(Nc4ccc(OCc5cccc(F)c5)c(Cl)c4)c3c2)o1`, the figures for the ΔTm in assay [1] and in assay [2] were -2.54 °C and -3.02 °C, respectively.
The like results for `COc1ccccc1N1CCN(c2ncnc3c2cnn3-c2ccccc2)CC1` were, in that order, 0.01 °C and 0.1 °C.
Consider `CC#CCC(C)[C@H](O)/C=C/[C@@H]1[C@H]2C/C(=C/CCCC(=O)O)C[C@H]2C[C@H]1O` (some centres undefined), for which the ΔTm in assay [1] is -2.19 °C; in assay [2], 0.19 °C.
As for `O=c1cc(C2CCNCC2)n2nc3cccc(Cl)c3c2[nH]1`, the results for the shift in melting temperature (ΔTm) in assay [1] and in assay [2] were -0.48 °C and 0.25 °C, respectively.
On the same counts, the results for `CSc1ccc(C[C@@H](C)C(=O)O)cc1Nc1nc(N2CC[C@H](N(C)C)C2)cc(C(F)F)c1C#N` are 0.52 °C and 0.57 °C.
The like results for `N#Cc1ccc(C#CC[C@@H](C#N)NC(=O)[C@@H]2CCCCN2)cc1F` were, in that order, -1.93 °C and 0.36 °C.
On the same counts, the results for `CN(C)C/C=C/C(=O)Nc1cc2c(Nc3ccc(F)c(Cl)c3)ncnc2cc1OC[C@@H]1CCCO1` are -0.58 °C and -0.17 °C.
`C[C@@H]1C[C@H](C)CN(c2ncc(Cl)c(Nc3ccc4c(c3)cc(OC(C)(C)C(=O)O)c(=O)n4C)n2)C1`: the ΔTm in assay [1] is -0.93 °C; in assay [2] it was 0.15 °C.
On the same counts, the results for `CCN(CC)C(=O)C1CN2CCc3cc(OC)c(OC)cc3C2CC1OC(C)=O` (centres undefined) are -0.18 °C and 0.29 °C.
The like results for `Cc1nn(-c2nc3ccc(Cl)c(Cl)c3[nH]2)c(O)c1C1OC(=O)c2ccccc21` (centres undefined) were, in that order, -4.43 °C and -1.16 °C.
Turning to `Cc1c(NC(=O)COc2ccc(Cl)cc2C(=O)c2cc(F)cc(C(F)(F)F)c2)ccc(C(=O)O)c1F`, the ΔTm in assay [1] is -0.11 °C and -0.42 °C; in assay [2] it was 0.4 °C and 0.46 °C.
Consider `O=C(O)/C=C/c1ccc(Cn2ccnc2)cc1`, for which the ΔTm was -0.17 °C in assay [1] and -0.33 °C in assay [2].
On the same counts, the results for `C=CC[C@@H]1/C=C(\C)C[C@H](C)C[C@H](OC)[C@H]2O[C@@](O)(C(=O)C(=O)N3CCCC[C@H]3C(=O)O[C@H](/C(C)=C/[C@@H]3CC[C@@H](O)[C@H](OC)C3)[C@H](C)[C@@H](O)CC1=O)[C@H](C)C[C@@H]2OC` are -1.85 °C and -0.9 °C.
Take `C=CC(=O)Nc1cccc(C)c1Nc1ncc2cc(-c3c(Cl)c(OC)cc(OC)c3Cl)ccc2n1`: the ΔTm in assay [1] worked out at 0.13 °C; in assay [2], 0 °C.
The like results for `N[C@@H]1CCCN(c2c(/C=C3\SC(=O)NC3=O)cccc2-c2ccccc2)C1` were, in that order, -2.91 °C and -2.28 °C.
Regarding `CC(=O)c1c(C)c2cnc(Nc3ccc(N4CCNCC4)cn3)nc2n(C2CCCC2)c1=O`, the ΔTm in assay [1] was -1.52 °C and 0.07 °C; in assay [2] it was -1.97 °C and -2.09 °C.
For the compound `CCN(CC)C/C=C/C(=O)Nc1cc2c(Nc3ccc(F)c(Cl)c3)ncnc2cc1OCC1CC1`, the ΔTm in assay [1] is -1.26 °C; in assay [2] it was -0.54 °C.
The like results for `CC(=O)N1CCN([C@H]2CCC[C@@H](NC(=O)c3cc4c(F)ccc(C)c4[nH]3)C2)CC1` were, in that order, -1.7 °C and -1.5 °C.
For `Nc1ncnc2c1c(COc1cccc(Cl)c1)nn2C1CCOCC1`, the ΔTm in assay [1] was -0.35 °C; in assay [2], -2.38 °C.
On the same counts, the results for `CO[C@H]1C[C@@H]2CC[C@@H](C)[C@@](O)(O2)C(=O)C(=O)N2CCCC[C@H]2C(=O)O[C@H]([C@H](C)C[C@@H]2CC[C@@H](O)[C@H](OC)C2)CC(=O)[C@H](C)/C=C(\C)[C@@H](O)[C@@H](OC)C(=O)[C@H](C)C[C@H](C)/C=C/C=C/C=C/1C` are -2.02 °C and -0.81 °C.
As to `CN1CCN(c2ccnc(NCCc3ccccc3)n2)CC1`, the ΔTm in assay [1] is -0.31 °C; in assay [2], -0.99 °C.
The like results for `CC(C)(c1ccc(OCc2cccc(COc3ccc(C(=N)N)cc3)c2)cc1)c1ccc(O[C@@H]2O[C@H](C(=O)O)[C@@H](O)[C@H](O)[C@H]2O)cc1` were, in that order, 0.58 °C and -5.37 °C.
The like results for `CCc1ccc(-c2ncn(CC3(F)CCN(C)CC3)c2-c2ccnc3[nH]ccc23)nc1` were, in that order, -2.66 °C and -2.61 °C.
The like results for `CC(C)(C)OC(=O)CN1C(=O)c2c(OCC(=O)O)cccc2Oc2ccc(C(F)(F)F)cc21` were, in that order, 0 °C and 0.32 °C.
On to `CCCCC/C=C/C=C1/C(=O)C=C[C@@H]1C/C=C\CCCC(=O)O`, for which the ΔTm in assay [1] was -4.89 °C; in assay [2], -1.14 °C.
Take `CN(C(=O)c1cnn2cccnc12)c1cc2c(cc1N1CCOCC1)C(=O)N(C[C@@H](F)C(C)(C)O)C2`: the figures for the ΔTm in assay [1] and in assay [2] were 0.93 °C and -2.51 °C, respectively.
`CC(C)NC(=O)[C@H]1CCC[C@H]1Nc1nc(Nc2ccc(C(=O)N(C)C3CCN(C)CC3)cc2)ncc1Cl`: the ΔTm in assay [1] is -1.48 °C and -0.92 °C; in assay [2], 0.3 °C and -2.89 °C.
